# EWS-Fli inh – inhibitors of EWS/Fli oncoprotein transcriptional activity | inhibition, % at 12.6 µM | A673 NR0B1-luciferase reporter, viability-normalised | 350,000 tested, 0.67% active;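 active = mean inhibition of at least 50% after viability correction, with every replicate also passing that limit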;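 note: firefly luciferase signal divided by Alamar Blue viability fluorescence both relative to DMSO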
# CF NFkB inh – blocks PAF-induced NF-kB reporter in cystic fibrosis cells; KKLEB NF-kB-GFP reporter, GFP fluorescence overnight; inhibition, % at 5 µM; 360,000 tested, 0.86% active; AID 588850;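 active = at least 50% inhibition at 5 µM, scaled per plate between neutral and stimulator controls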;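 note: PAF is a Pseudomonas aeruginosa culture filtrate used as stimulus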
# TROY signal inh – blocks TROY-dependent signaling in reporter cells | Q293 LMP1-TROYcd NF-kB luciferase reporter, 4 h | inhibition, % at 10 µM | 360,000 tested, 0.98% active;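 active = compounds whose plate-normalised and pattern-corrected inhibition of the luciferase reporter signal at the single screening dose is 50% or more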
# KKLEB tox – CF airway cell cytotoxicity counter-screen; KKLEB CF airway cells viability, ATPlite luminescence, overnight; hits give low values; cells stimulated with P. aeruginosa culture filtrate; activity change (cytotoxicity), % at 5 µM; 360,000 tested, 0.36% active;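 active = corrected activity change at or below -50% at 5 µM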
# TWEAK Fn14 block – TWEAK-Fn14 signaling inhibition; TWEAK-stimulated Fn14 reporter cells, luciferase luminescence, 8 h; 360,000 tested, 2% active; inhibition, % at 10 µM; AID 1159606; in the data active = inhibition above about 50%
# LGR2 inh – blocks bursicon-induced cAMP signaling via Drosophila LGR2. inhibition, % at 9.99 µM. 380,000 tested, 0.35% active. HEK293 LGR2, CRE-luciferase, bursicon-stimulated, 4 h;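 active = drop in luminescence signal, shown as inhibition above about 50% in the replicate tests, limit read from the data, passing the limit was not always enough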;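 note: agonist challenge used bursicon conditioned medium at about half maximal strength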
# Hits are given with their value; . = inactive; / = not tested or not shown; ! = not confirmed by another sample. The list is not random: actives were taken first. Their share in the collection is about 2.6%.
SMILES,EWS-Fli inh,CF NFkB inh,TROY signal inh,KKLEB tox,TWEAK Fn14 block,LGR2 inh
Cn1c(N)c(C(=O)CSc2nc3ccccc3c(=O)n2Cc2ccccc2)c(=O)n(C)c1=O,.,87.5,.,-72.2,.,.
CCC(C)n1ncn(-c2ccc(N3CCN(c4ccc(O)cc4)CC3)cc2)c1=O (stereo unspecified),.,.,.,.,.,.
CC(=O)OCC(=O)C1(O)CCC2C3CC(F)C4=CC(=O)CCC4(C)C3C(O)CC21C (stereo unspecified),.,76.4,.,.,.,.
C[n+]1c2n(c3ccccc31)N=C(c1cc(C(C)(C)C)c(O)c(C(C)(C)C)c1)CS2,.,.,56.9,.,88.4,85.9
O=C(Cn1ncc(Cl)c(Cl)c1=O)N1CCN(Cc2ccccc2)CC1,67,88,56,-68,87,104
CC(=O)N(C)C[C@H]1OCc2ccccc2-c2c(n(C)c3ccccc23)C(=O)N([C@H](C)CO)C[C@H]1C,.,/,/,/,/,.
NC(=S)N/N=C\c1c(OCc2ccccc2Cl)ccc2ccccc12,.,.,.,.,56.8,.
CCOC(=O)c1ccc(NC(=O)c2cccc(S(=O)(=O)N3c4ccccc4CC3C)c2)s1 (stereo unspecified),/,.,.,.,54,.
COc1ccc(NC(=O)N2CC(=O)N3[C@@H](CO)[C@@H](c4ccc(Br)cc4)[C@@H]3C2)cc1,.,/,/,/,/,.
CCOc1ccc(NC(=O)/C(C#N)=C/c2cn(CC(=O)O)c3ccccc23)cc1,.,.,.,.,92,/
O=C(Cn1ncc2c1-c1ccccc1OC2)N1CCN(Cc2ccccc2)CC1,.,.,.,.,.,.
COc1ccccc1C1CCN(c2cc(O)ccc2[N+](=O)[O-])CC1,.,.,57,.,.,.
CCCNC(=O)N1CC2(CCN(C(=O)CC)CC2)c2c(n(C)c3cc(OC)ccc23)[C@H]1CO,.,/,/,/,/,.
Cc1cc(C2=NNC(=NCCc3ccccc3)SC2)c(C)n1-c1c(C)n(C)n(-c2ccccc2)c1=O,.,.,.,.,57,.
Cc1ccc(C(=O)Nc2cnc3ccccn3c2=O)cc1,/,.,.,.,.,/
CC(C)c1ccc(C2c3[nH]c4ccccc4c3C[C@H]3C(=O)N(c4ccccc4C(=O)N4CCC[C@@H]4C(=O)O)C(=O)N23)cc1 (stereo partly specified),.,.,66.4,.,.,.
CC(/C=C1\SC(=S)N(CCC(=O)Nc2ccccc2O)C1=O)=C\c1ccccc1,.,.,.,.,.,.
Cc1ccc(C2Nc3ccccc3NC3=C2C(=O)OC(C)C3)cc1 (stereo unspecified),.,.,63.7,.,.,.
CCOc1ccc(Nc2nc3ccccc3n3cnnc23)cc1,.,.,.,.,87,.
CNC[C@@H]1Oc2cc(C#CC(C)(C)O)ccc2S(=O)(=O)N([C@@H](C)CO)C[C@@H]1C,.,/,/,/,/,.
N#Cc1c(NC(=O)CSc2ncn[nH]2)sc2c1CCCC2,/,.,.,.,81,/
COc1ccc(C2(O)CCN(CC(=O)Nc3nc(-c4ccccc4)cs3)CC2)cc1,.,.,.,.,83.1,.
CCOc1ccc(C(=O)Nc2cccc(-c3nc4ccccc4[nH]3)c2C)cc1[N+](=O)[O-],83,.,.,.,.,.
COc1cc(OC)c2c(=O)cc(-c3ccccc3)oc2c1,.,.,.,.,.,.
CCc1nnc(NC(=O)c2nc(S(=O)(=O)Cc3ccccc3)ncc2Cl)s1,/,90,.,-94,97,.
SMILES,EWS-Fli inh,CF NFkB inh,TROY signal inh,KKLEB tox,TWEAK Fn14 block,LGR2 inh
Cc1cc(C(=O)CCl)c(C)n1-c1ccon1,.,58.2,.,.,.,.
COC(=O)c1ccc(NC(=O)c2ccc[n+]([O-])c2)cc1,.,.,.,.,86.7,.
COCC(=O)N1CC2(C1)CN(Cc1ccc3c(c1)OCO3)[C@@H](CO)c1c2c2ccc(OC)cc2n1C,.,/,/,/,/,.
O=C(C[C@H]1C[C@@H]2c3cc(NC(=O)NC4CCCC4)ccc3O[C@@H]2[C@@H](CO)O1)NCc1ccc(-c2ccccc2)cc1,.,/,/,/,/,.
CC(=O)Oc1ccccc1C(=O)Nc1ccccc1,.,.,.,.,.,.
CC(C)NC(=O)N(C)C[C@@H]1Oc2ncc(C#CCC3CCCC3)cc2C(=O)N([C@H](C)CO)C[C@@H]1C,.,/,/,/,/,.
CC12CCC(=O)C=C1CCC1C2CCC2(C)C1CCC2(O)C(=O)CO (stereo unspecified),.,.,.,.,.,.
N#C/C(=C\Nc1ccc2c(c1)OCCO2)c1nc(-c2ccccc2)cs1,.,77.3,.,-76.2,.,.
N#C[C@@H]1[C@@H](c2ccc(C3=CCCCC3)cc2)[C@H](CO)N1S(=O)(=O)c1ccccc1,.,/,/,/,/,.
COc1ccc(NC(=O)c2cccc(S(=O)(=O)Nc3ccc(Br)cc3)c2)cn1,.,.,.,.,64.1,.
O=C(O)CCC(=O)Nc1nnc(C(F)(F)F)s1,/,.,.,.,.,/
O=C(COc1ccccc1/C=C1\SC(=O)NC1=O)Nc1ccccc1,.,.,.,.,.,.
C[C@H](CO)N1C[C@H](C)[C@@H](CN(C)Cc2ccc(Oc3ccccc3)cc2)Oc2ccc(NC(=O)Nc3ccc(C(F)(F)F)cc3)cc2C1=O,.,/,/,/,/,.
Cc1cccc(S(=O)(=O)N2C[C@H](O)COC[C@H]3O[C@@H](CC(=O)Nc4ccc(-c5ccccc5)cc4)CC[C@@H]32)c1,.,/,/,/,/,.
CCCNC(=O)CSCc1nc(-c2ccc(SC)cc2)oc1C,.,.,.,.,.,.
COc1ccc(NC(=O)c2cc3ccccc3oc2=O)c(OC)c1,.,.,.,.,.,.
C=CCn1c(C)cc(C(=O)CSc2nc3ccccc3[nH]2)c1C,/,.,.,.,80.3,59.5
Nc1ccc(N=Nc2ccccc2)c(N)n1,.,63,.,.,.,.
CC(C)NC(=O)NCC[C@@H]1CC[C@@H](NC(=O)Nc2ccccc2)[C@@H](CO)O1,.,/,/,/,/,.
COc1cc(Nc2ccccn2)cc(C(=O)Nc2cccc(C(F)(F)F)c2)c1,.,.,.,.,50.1!,.
O=C1CC(=O)N(Cc2ccco2)C(=O)N1,/,.,.,.,.,/
CCN(Cc1ccccc1)S(=O)(=O)c1ccc(C(=O)N2CCN(c3nc4ccccc4s3)CC2)cc1,.,.,.,.,93,.
CCN(CC(=O)c1c(N)n(C)c(=O)n(C)c1=O)c1cccc2ccccc12,/,.,57.5,.,99.0,.
Cc1noc(C)c1S(=O)(=O)Nc1ccc2c(c1)C(=O)N([C@H](C)CO)C[C@H](C)[C@@H](CN(C)S(C)(=O)=O)OCCCC[C@@H](C)O2,.,/,/,/,/,.
CO[C@@H]1CN(C)C(=O)c2cc(NC(=O)Cc3ccccc3)ccc2OC[C@H](C)N(CC2CC2)C[C@H]1C,.,/,/,/,/,.
O=C(O)CC(CCc1ccccc1)OC1OC(CO)C(O)C(O)C1O (stereo unspecified),.,.,.,.,59.2,.

# Screening data as filed in PubChem.
